The values that follow are results of earlier work, collected in PubChem BioAssay AID977611.

A short description of this series: PubChem AID 977611. The following applies: PDB protein-ligand complexes, literature Kd.

Screen size: about 3,900 compounds; about 3,900 (100%) were called active. The limit is not given here; nearly all actives have Kd up to about 4200 µM. The set was probably picked from earlier hits. The list shows a part of the results. Starred links: 1 amine or outer side, 2 acyl side, 3 side chain; linkers in the order of their positions; H or OH if unused. *1 amine or outer side, *2 acyl side, *3 side chain or, on linkers, in order; H or OH if unused. Where a SMILES comes first, the peptide text is derived from it. Non-standard residues stand in square brackets, D forms with d. Square brackets hold non-standard residues; d marks the D form. Residues, ends and D or L forms follow the SMILES beside them. Peptide text beside a SMILES is read from it. [ ]: non-standard residue; d: D form. X1 = O=C([C@H](Cc1ccc(OS(O)(O)O)cc1)N[*:1])[*:2]; Thr(P(OH)3+) = C[C@@H](O[P+](O)(O)O)[C@H](N)C(=O)O; Orn(CH(NH2)2) = NC(N)NCCC[C@H](N)C(=O)O

As a reminder, the Kd is the concentration at which binding is half-saturated. For `NC(=O)CC[C@H](NC(=O)[C@@H](N)Cc1cnc[nH]1)C(=O)N[C@@H](Cc1ccc(O[P+](O)(O)O)cc1)C(=O)N[C@@H](Cc1ccc(O[P+](O)(O)O)cc1)C(=O)N[C@@H](CC(N)=O)C(=O)N[C@@H](CC(=O)O)C(=O)N[C@@H](Cc1ccccc1)C(=O)N1CCC[C@H]1C(=O)O` (H-HQ[X1][X1]NDFP-OH), where the note is “protein: Grb2 SH2 domain, pY-Clamp Shc1_pY239/240, PDB entry 4jmh”, the Kd is 0.0021 µM (active).
Consider `NC1NC(=O)c2ncn([C@@H]3O[C@H](CO[P+](O)(O)O[P+](O)(O)O[P+](O)(O)O)[C@@H](O)[C@H]3O)c2N1` (stereo partly specified), for which, for the setting “protein: ADP-ribosylation factor 6, PDB entry 4kax”, the dissociation constant (Kd) was 17 µM (active).
With `NC1NC(=O)c2ncn([C@H]3CC[C@@H](CO[P+](O)(O)O[P+](O)(O)O[P+](O)(O)O)O3)c2N1` (stereo partly specified), the Kd (protein: DNA polymerase X from Thermus thermophilus HB8, PDB entry 3au6) was 0.012 µM (active).
Take `NC1C=CN([C@@H]2O[C@H](CO[P+](O)(O)O[C@H]3[C@@H](O)[C@H](n4cnc5c4NC(N)NC5=O)O[C@@H]3CO[P+](O)(O)O[C@H]3[C@@H](O)[C@H](n4cnc5c4NC(N)NC5=O)O[C@@H]3CO[P+](O)(O)O[C@H]3[C@@H](O)[C@H](n4cnc5c4NC(N)NC5=O)O[C@@H]3CO[P+](O)(O)O)[C@@H](O[P+](O)(O)O)[C@H]2O)C(=O)N1` (stereo partly specified): for the setting “protein: Heat resistant RNA dependent ATPase, PDB entry 4i67”, the equilibrium dissociation constant (Kd) was 0.45 µM (active).
Regarding `NC1NC(=O)c2ncn([C@@H]3O[C@H](CO[P+](O)(O)O[P+](O)(O)O)[C@@H](O)[C@H]3O)c2N1` (stereo partly specified), the Kd (PDB entry 4lps) was 1.8 µM (active); the dissociation constant (Kd) (protein: Atlastin-1, PDB entry 4ido) was 11.6 µM (active); the Kd (protein: Methylmalonyl-CoA mutase accessory protein, PDB entry 4jyc) is 0.2 µM (active); the dissociation constant (Kd) (protein: Ras-related protein Rab-8A with Guanine nucleotide exchange factor GRAB, PDB entry 4li0) was 0.26 µM (active); the dissociation constant Kd (protein: Ras-related protein Rab-8A, PDB entry 4lhv) was 0.0001 µM (active).
As for `NC1NC(=O)c2ncn([C@@H]3O[C@H](CO[P+](O)(O)O[P+](O)(O)N[P+](O)(O)O)[C@@H](O)[C@H]3O)c2N1` (stereo partly specified), the Kd runs as follows: (protein: Atlastin-1, PDB entry 4idn) 5.77 µM (active); (protein: GTPASE IMAP FAMILY MEMBER 7, PDB entry 3zjc) 9 µM (active); (protein: Methylmalonyl-CoA mutase accessory protein, PDB entry 4jyb) 0.11 µM (active).
Turning to `O=C(O)c1c[nH]c2ccccc12`, the Kd (protein: INTEGRASE, PDB entry 4ahu) was 5400 µM (active).
`O=C(O)CCc1c[nH]c2ccccc12`: under “protein: Protease (Q7K, L33I, L63I, C67A, C95A mutation), PDB entry 4ejl”, the Kd was 7.2 µM (active).
As for H-VGMHSKGTQTA-OH, the Kd (protein: DYNEIN LIGHT CHAIN 1, CYTOPLASMIC, PDB entry 3zke) was 0.16 µM (active).
For `CSCC[C@H](NC(=O)CNC(=O)[C@@H](N)C(C)C)C(=O)N[C@@H](Cc1cnc[nH]1)C(=O)N[C@@H](CO[P+](O)(O)O)C(=O)N[C@@H](CCCCN)C(=O)NCC(=O)N[C@H](C(=O)N[C@@H](CCC(N)=O)C(=O)N[C@H](C(=O)O)[C@@H](C)O)[C@@H](C)O`, the Kd (protein: DYNEIN LIGHT CHAIN 1, CYTOPLASMIC, PDB entry 3zkf) is 0.96 µM (active).
Take `NCc1csc(-c2cccs2)n1`: the equilibrium dissociation constant (Kd) (protein: CATIONIC TRYPSIN, PDB entry 4aba) was 153 µM (active).
For the compound `Cc1noc(C)c1-c1cc(NS(=O)(=O)c2ccccc2)cc(C(=O)O)c1`, under “protein: ATPase family AAA domain-containing protein 2 ATAD2A bromodomain, PDB entry 4tu4”, the dissociation constant Kd was 175 µM (active).
Turning to `O=C(O)c1cccc2ccoc12`, where the note is “protein: INTEGRASE, PDB entry 4ahs”, the dissociation constant (Kd) was 6400 µM (active).
In the case of `O=C(O)Cc1cc(O)ccc1O`, for the setting “protein: HOMOGENTISATE 1,2-DIOXYGENASE, PDB entry 4aq6”, the Kd is 15.8 µM (active).
Take H-AFFAQLQLDAETGEFL-OH: the Kd (protein: Kelch-like ECH-associated protein 1, PDB entry 2flu) was 0.02 µM (active).
Turning to `CC(C)C[C@H](NC(=O)[C@H](CC(C)C)NC(=O)CNC(=O)[C@@H](NC(=O)[C@H](CC(=O)O)NC(=O)[C@H](CC(=O)O)NC(=O)[C@H](Cc1ccc(OS(O)(O)O)cc1)NC(=O)[C@H](Cc1ccc(OS(O)(O)O)cc1)NC(=O)[C@H](CO)NC(=O)[C@@H](NC(=O)[C@@H](NC(=O)CNC(=O)[C@H](Cc1ccccc1)NC(=O)[C@@H](NC(=O)[C@H](CCC(=O)O)NC(=O)[C@@H](N)C(C)C)[C@@H](C)O)[C@@H](C)O)[C@@H](C)O)C(C)C)C(=O)O` (H-VETFGTTS[X1][X1]DDVGLL-OH), for the setting “protein: CC chemokine (CCL11/ eotaxin-1), PDB entry 2mpm”, the Kd was 1.3 µM (active).
Regarding `CC(C)C[C@H](NC(=O)[C@@H](N)CO)C(=O)N[C@@H](CCC(=O)O)C(=O)N[C@H](C(=O)N[C@H](C(=O)N[C@@H](CCC(=O)O)C(=O)N[C@@H](C)C(=O)N[C@@H](CC(=O)O)C(=O)N[C@@H](C)C(=O)N[C@H](C(=O)N[C@@H](Cc1ccccc1)C(=O)N[C@H](C(=O)N[C@@H](CCC(N)=O)C(=O)O)C(C)C)[C@@H](C)O)[C@@H](C)O[P+](O)(O)O)C(C)C` (H-SLEV[Thr(P(OH)3+)]EADATFVQ-OH), the equilibrium dissociation constant (Kd) (protein: FHA1 Domain of Rad53, PDB entry 1k3q) was 0.3 µM (active).
As to `CC(C)C[C@H](NC(=O)[C@H](Cc1ccccc1)NC(=O)[C@H](CCC(=O)O)NC(=O)[C@H](C)NC(=O)[C@@H](NC(=O)[C@H](CC(C)C)NC(=O)[C@H](CCC(=O)O)NC(=O)[C@H](CC(=O)O)NC(=O)[C@H](CCC(=O)O)NC(=O)[C@H](CO)NC(=O)[C@H](C)N)C(C)C)C(=O)N[C@@H](CCC(N)=O)C(=O)N[C@@H](CC(=O)O)C(=O)N[C@@H](CCC(N)=O)C(=O)N[C@@H](CC(N)=O)C(=O)O` (H-ASEDELVAEFLQDQN-OH), the Kd (protein: PEROXISOMAL MEMBRANE PROTEIN PEX14, PDB entry 4bxu) was 0.1 µM (active).
Consider H-DDFGGFEAAET-OH, for which the Kd (protein: ADP-ribosylation factor binding protein GGA1, PDB entry 1om9) was 70 µM (active).
Consider `CC(C)C[C@H](NC(=O)[C@H](CCC(=O)O)NC(=O)[C@H](CCC(N)=O)NC(=O)[C@@H](NC(=O)[C@H](CO)NC(=O)[C@@H](N)C(C)C)[C@@H](C)O[P+](O)(O)O)C(=O)N[C@@H](Cc1ccc(O)cc1)C(=O)N[C@@H](CO)C(=O)O` (H-VS[Thr(P(OH)3+)]QELYS-OH), for which the Kd (protein: mammalian MDC1 FHA domain, PDB entry 3va4) was 40 µM (active).
As to H-EWGPWV-NH2, where the note is “protein: AP-1 COMPLEX SUBUNIT GAMMA-LIKE 2, PDB entry 2ymt”, the Kd was 0.01 µM (active).
In the case of `CC(C)C[C@@H](NC(=O)[C@H]1CCCN1C(=O)[C@@H](Cc1c[nH]c2ccccc12)NC(=O)[C@@H](Cc1c[nH]c2ccccc12)NC(=O)[C@H](N)CC(=O)O)C(=O)N[C@H](C)C(=O)N[C@H](Cc1ccccc1)C(=O)N[C@H](CCC(=O)O)C(=O)N[C@H](C)C(=O)N[C@H](CC(C)C)C(=O)N[C@H](CC(C)C)C(=O)N[C@H](CCCNC(N)N)C(=O)O`, where the note is “protein: human MDM2 (Synthetic construct, 25-109), PDB entry 3iwy”, the Kd was 0.053 µM (active).
On to `C[C@H](NC(=O)[C@@H](N)CO)C(=O)N[C@@H](CCCNC(N)N)C(=O)N[C@@H](Cc1c[nH]c2ccccc12)C(=O)N[C@@H](CCCNC(N)N)C(=O)N[C@@H](Cc1ccccc1)C(=O)N1CCC[C@H]1C(=O)N[C@@H](C)C(=O)N[C@@H](CCCNC(N)N)C(=O)N1CCC[C@H]1C(=O)NCC(=O)N[C@H](C(=O)O)[C@@H](C)O`, for which the Kd (protein: Menin (A541T mutation), PDB entry 4gq6) is 0.053 µM (active).
In the case of H-EPQAPWME-OH, the dissociation constant Kd (protein: antibody Fab, PDB entry 3uyr) is 0.127 µM (active).
Regarding `CC(C)C[C@H](NC(=O)[C@H](Cc1c[nH]c2ccccc12)NC(=O)[C@H](CC(=O)O)NC(=O)[C@H](CCC(N)=O)NC(=O)[C@H](CC(N)=O)NC(=O)[C@H](CCCNC(N)N)NC(=O)[C@@H]1CCCN1C(=O)CNC(=O)[C@@H](N)CCC(=O)O)C(=O)O` (H-EGP[Orn(CH(NH2)2)]NQDWL-OH), the dissociation constant (Kd) (protein: H-2 class I histocompatibility antigen (Y159F mutation), PDB entry 4iho) is 8 µM (active).
